This is a sample that favours compounds with a hit; in the whole collection about 0.45% have one here.
FMDV Renilla: shows antiviral activity in FMDV Renilla assay; AID 1745857; actives 0.32% (n = 120,000); Potency, µM (top dose mostly 57.5 µM), inactives show at the highest dose activity change, negative = inhibition, usual class: inhibitors; FMDV replicon cells, Renilla luciferase signal; further: nearly all actives have a fitted effect of over 55% in size
FMDV antiviral: antivirals against foot and mouth disease virus; AID 1745856; Potency, µM (titrated, usually from 57.5 µM), for the others: top-dose activity change, negative = inhibition, actives largely listed as inhibitors; FMDV antiviral cell assay, firefly luciferase signal; actives 0.23% (n = 120,000); further: nearly all actives have a fitted effect of over 60% in size
* = called active by the depositor; ? = inconclusive; [ ] = remark or other dose. The call rests on the fitted dose curve. On the % scale 0 is the no-effect control and ±100 the full control effect; potency means the concentration at half of the fitted maximal effect.

SMILES	FMDV Renilla	FMDV antiviral
Cn1c(=O)c2c(-c3ccccc3)n(-c3ccc(Cl)cc3)cc2n(C)c1=O	18.5%	3.8%
Cc1cccc(-c2nnc(SCC(=O)N3CCCCC3)o2)c1	8.9%	130.8%
COc1ccc(-c2c(C)c3cc(OS(=O)(=O)c4ccc(C)cc4)ccc3oc2=O)cc1	?	-30.8%
Cc1ccc(NS(=O)(=O)c2ccc3c(c2)C(C)(C)C(=O)N3)cc1C	239.4%	-7.1%
Cn1c(=O)c2c(ncn2Cc2cccc3ccccc23)n(C)c1=O	5.62µM*	?
CCCc1cc(=O)oc2cc(OCc3c(C)c(C)cc(C)c3C)ccc12	1.7%	-2.7%
CCCn1c(N(C)Cc2ccccc2)nc2c1c(=O)n(C)c(=O)n2C	?	14.1µM*
CCc1cc2c(=O)c(Oc3ccc(F)cc3)c(C(F)(F)F)oc2cc1OC(C)=O	10µM*	14.1µM*
CCc1ccc(-c2nnn(CC(=O)N3CCCC3c3ccc4c(c3)OCCO4)n2)cc1 (stereo not drawn)	-16.2%	-12.2%
O=[N+]([O-])c1ccc(N/N=C/c2c[nH]c3ccccc23)c(S(=O)(=O)Nc2ccc(Cl)cc2)c1	-92.9%	25.1µM*
CN1CCN(c2ccc(C#N)cn2)CC1	15.2%	0.1%
O=[N+]([O-])c1ccc(N/N=C/c2c[nH]c3ccccc23)c(S(=O)(=O)Nc2ccccc2Cl)c1	68.2%	-18.1%
O=C(COc1ccc(Br)cc1F)OCC(=O)c1ccc[nH]1	-15.8%	-5.2%
COc1ccc(C(=O)Oc2c(C)cc(C(O)(C(F)(F)F)C(F)(F)F)cc2C)cc1	8.91µM*	10µM*
CCCCc1nc(NCc2ccncc2)c(C#N)c2c1CCCC2	0.0%	?
Cc1ccc(N2CCN(C(=O)c3cn(C)c4ccc(S(=O)(=O)N(C)C)cc4c3=O)CC2C)cc1 (stereo not drawn)	34.9%	-0.9%
Cn1c(SCc2nc(-c3ccc(C(F)(F)F)cc3)no2)nc2ccsc2c1=O	17.8µM*	22.4µM*
Cc1cccc(C)c1NC(=O)c1ccc2ncsc2c1	4.6%	22.4µM*
COC(=O)c1ccc(NS(=O)(=O)c2ccc(-n3cccn3)cc2)cc1	45.6%	5.2%
CC1CCN(S(=O)(=O)c2ccc(NC(=O)c3cc(=O)c4ccccc4o3)cc2)CC1	-4.7%	-14.8%
CC(=O)N1CCN(Cc2coc(-c3ccc(Cl)cc3)n2)CC1	?	12.0%
CCOCCCNC(=O)CSCc1nc(-c2ccc(C)cc2)oc1C	8.6%	9.2%
CCCCC(CC)C(=O)Nc1ccc(C)cc1Br (stereo not drawn)	18.6%	14.0%
CC(OC(=O)c1cc(Br)c[nH]1)C(=O)c1c[nH]c2ccccc12 (stereo not drawn)	5.0%	5.1%
COc1ccc(CCNc2nccn(-c3ccc(C)c(C)c3)c2=O)cc1OC	7.94µM*	?
SMILES	FMDV Renilla	FMDV antiviral
COc1ccc(OC(=O)CSc2nnc(-c3ccc(F)cc3)o2)cc1	-4.9%	-9.9%
COc1ccc(-c2c(C)oc3cc(OCC(=O)OC(C)(C)C)ccc3c2=O)cc1OC	?	28.2µM*
Cc1ccc2[nH]c(C(=O)Nc3ccc4c(c3)OCCO4)cc2c1	?	17.1%
O=C(Nc1nc(-c2ccc(Cl)cc2)cs1)C1CCN(C(=O)c2ccoc2)CC1	10µM*	?
O=C1CN=C(c2ccccc2Cl)c2cc(Cl)ccc2N1Cc1cccc(Cl)c1	31.6µM*	25.1µM*
COc1ccc(C2C(C#N)=C(N)OC3=C2C(=O)CC(C)(C)C3)c2ccccc12 (stereo not drawn)	-2.9%	0.1%
COc1ccc(-c2cc(C(=O)OCC(=O)c3cccc(OC)c3)c3cccc(Cl)c3n2)cc1	-13.0%	-14.6%
O=C(/C=C/c1ccc(Cl)cc1)c1ccccc1O	5.2%	51.8%
Cc1ccc(NC(=O)C(C)N(c2ccc(C)c(C)c2)S(C)(=O)=O)cc1C (stereo not drawn)	-1.9%	-17.4%
COc1ccc(CCNc2oc(COc3cccc(C)c3)nc2C#N)cc1OC	-13.6%	-8.6%
Cc1ccc(NC(=O)/C=C\C(=O)N(c2ccc(C(C)C)cc2)C(C(=O)NCc2ccco2)c2ccc(Cl)cc2)cc1 (stereo not drawn)	-10.3%	-20.2%
COc1ccc(Nc2cc(C)nc(Nc3ccc(NC(=O)CC(C)(C)C)cc3)n2)cc1	22.4µM*	?
CC1CCCCC1NC(=S)NN (stereo not drawn)	24.5%	0.0%
Cc1nc2ccccc2nc1SCC(=O)N(C)C(C)c1ccc(F)cc1 (stereo not drawn)	35.5µM*	28.2µM*
Cc1ccc(C(C)C)c(OCC(O)Cn2cnc3c2c(=O)n(C)c(=O)n3C)c1 (stereo not drawn)	25.1µM*	25.1µM*
COC(=O)Cc1c(C)c2ccc(OCc3ccccc3F)c(C)c2oc1=O	15.5%	173.1%
CCOC(=O)C(C)Sc1nc(-c2ccccc2)ccc1C#N (stereo not drawn)	8.3%	110.2%
Cc1cc(C(=O)NCC(C)C)ccc1N	4.8%	20.5%
CCC1CCc2sc(C(=O)NCc3cccs3)cc2C1 (stereo not drawn)	108.3%	88.7%
COCCCNC(=O)C(=O)Nc1c2c(nn1-c1cccc(Cl)c1)CSC2	-17.1%	-20.5%
Cc1cc2nc(Nc3nc(C(C)C)cc(=O)[nH]3)nc(C)c2cc1C	0.7%	10.2%
Cc1ccc(/C=C/C(=O)Nc2ccc(Cl)cc2Cl)cc1	4.6%	-1.3%
Cn1c(=O)c2c(ncn2CC(=O)OCc2cccc3ccccc23)n(C)c1=O	-3.2%	9.2%
Cc1[nH]c2ccccc2c1C(=O)C(C)OC(=O)c1ccc2c(c1)NC(=O)CS2 (stereo not drawn)	?	35.5µM*
O=C(O)c1cccc(NC(=S)N/N=C/c2ccc([N+](=O)[O-])cc2)c1	7.0%	2µM*
SMILES	FMDV Renilla	FMDV antiviral
Cc1ccccc1-n1nnnc1SCc1nc(N)c2ccccc2n1	-19.0%	17.5%
CC(/C=C/N(C)C)=C\C=[N+](C)C	3.98µM*	8.91µM*
COc1ccc(OCCn2cc(C(C)=O)c3ccccc32)cc1	?	25.1µM*
O=C(CCCc1c[nH]c2ccccc12)Nc1ccc2ncccc2c1	4.9%	0.0%
O=[N+]([O-])c1ccc(NC(c2ccccc2)c2ccccn2)c2ccncc12 (stereo not drawn)	-4.5%	-8.1%
O=C(O)c1ccc(C2SCCCS2)cc1	-1.0%[1.06 µM]	0.0%
Fc1ccc(-c2ccc(CNCC3CCNCC3)o2)cc1	-28.5%	-27.3%
CCOC(=O)c1c(C)[nH]c(CCC(=O)NCc2ccc(OC)cc2OC)c1C	15.0%	-12.0%
Cc1ccc(C(=O)CSc2nc3ccccc3c(=O)[nH]2)c(C)c1	22.4%	151.7%
O=C(CN1CCN(CC(=O)NC2CCCCC2)CC1)Nc1ccc(Cl)c(C(F)(F)F)c1	-21.9%	-20.4%
Cn1c(C(=O)NCCc2ccco2)cc2cc(S(=O)(=O)N3CCCCC3)ccc21	6.3%	-14.4%
O=[N+]([O-])c1ccc(/C=N/NC(=S)Nc2ccccc2)cc1	25.3%	0.0%
COc1ccc(C2Nc3ccccc3-n3c(-c4ccccc4)c4c(=O)n(C)c(=O)n(C)c4c32)cc1 (stereo not drawn)	-14.5%	53.8%
Cc1ccc(C2CC(=O)C3=C(C2)OC(N)=C(C#N)C3c2ccc(F)cc2)cc1 (stereo not drawn)	9.2%	15.5%
CCc1cc2c(=O)c(Oc3ccc(I)cc3)c(C(F)(F)F)oc2cc1OC(=O)c1ccc(Br)cc1	12.1%	6.1%
CN(C)CCCNC(=O)c1cc(-c2ccc(-c3ccccc3)cc2)nc2ccccc12	8.91µM*	99.3%
Cn1c(=O)c2c(ncn2Cc2ccc(F)cc2)n(C)c1=O	-6.1%	8.1%

Screening results (PubChem)
